# Test results reported in PubChem BioAssay AID743172 (National Center for Advancing Translational Sciences (NCATS), 2013).
# Results filed as inconclusive are left out. The source made the active and inactive calls. The call rests on the fitted dose curve; in most records, active means well fitted activation curve with a large enough effect; inconclusive means small, poorly fitted or top-dose-only effect; inactive means no such curve, though single readings can be large or run the other way.
# Test: Extended Characterization of HPGD Inhibitors: PGE2 Assay in LNCaP Cells
# Details: PGE2 HTRF level, 16 h
# Source text: The central role of HPGD is to inactivate prostaglandins such as prostaglandin E2 (PGE2) or prostaglandin D2 (PGD2). These prostaglandins are involved in a number of processes, including inflammation, differentiation, and cellular signaling, which makes HPGD an important target for pharmacological intervention. A number of prostaglandins of particular biological interest have been identified as substrates of HPGD. […] Over-production of PGE2 has been reported to promote tumor-associated neovascularization, cell proliferation, and tumor growth. […] In this orthogonal assay, we set out to measure if compounds were able to increase PGE2 production NIH Chemical Genomics Center [NCGC] NIH Molecular Libraries Probe Centers Network [MLPCN] MLPCN Grant: MH084681 Assay Submitter (PI): Structural Genomics Consortium
# A549 cells, LNCaP cells or media were dispensed in 384-well plates (ProxiPlate-384 Plus, PerkinElmer, Shelton, CT) at 5,000 cells/9.9 uL/well using a CappAero384 multichannel pipette (Odense, Denmark). Separately on the plate, 10 uL of PGE2 calibration standards at a starting assay concentration of 5,000 pg/mL (1:2 dilution, 12-points, n = 1, prepared in media, Cisbio, Bedford, MA) were dispensed. Compounds (100 nL, final concentration range from 41.9 nM to 100 uM) were transferred using an ATS Acoustic Liquid Dispenser (EDC Biosystems, Fremont, CA). After being mixed using an automated liquid handler (CyBio, Jena, Germany), samples were incubated (37 deg C, 5% CO2, under a humidified atmosphere) for 16 hours. PGE2 labeled conjugates were added to each well, first 5 uL of PGE2-d2, followed by 5 uL of anti-PGE2-cryptate, centrifuged (1,500 rpm, 15 sec) and incubated (RT, protected from light) for 5 hours. Time-resolved fluorescence intensity (320 nm excitation, 615 and 665 nm emission) was measured using an Envision plate reader (PerkinElmer). Data was expressed as the ratio of 665 nm/615 nm emissions. Concentration (pg/mL) of samples were calculated from a 4-parameter logistic calibration curves of the PGE2 standards.
row,Structure (SMILES),Potency
1,Cc1cc(-c2nnc3n2CCCCC3)c(C)n1-c1ccc(Cl)cc1,2220 nM (active)
2,Cc1cc(-c2nnc3n2CCCCC3)c(C)n1-c1cccnc1,4430 nM (active)
3,COc1ccc(-n2c(C)cc(-c3nnc4n3CCCCC4)c2C)cc1,2800 nM (active)
4,Cc1cc(-c2nnc3n2CCCCC3)c(C)n1-c1ccc(C(C)(C)C)cc1,2220 nM (active)
